Data: PubChem BioAssay (NCATS)
Values joined by “and” are separate entries in the source; they are usually repeats but may differ in a detail not shown here. Equal values may be shown once. Results filed as inconclusive are left out. Active and inactive are the calls of the source. The call rests on the fitted dose curve; in most records, active means well fitted cell-killing curve with a large enough effect in the repeat runs; inconclusive means weak or mixed curves; inactive means flat fitted curve, though single readings scatter.

experiment: qHTS assay for small molecule agonists of the antioxidant response element (ARE) signaling pathway measured by Nrf2-dependant transcriptional activity - cell viability counter screen (AID 720653); settings: ARE-bla HepG2 viability, CellTiter-Glo ATP luminescence, 16 h; max response: hits give low values
Excerpt: National Center for Advancing Translational Sciences [NCATS] NIH Chemical Genomics Center [NCGC] U.S. Environmental Protection Agency [EPA] National Institutes of Environmental Health Sciences [NIEHS] National Toxicology Program [NTP] Assay Overview: Oxidative stress has been implicated in the pathogenesis of a variety of diseases ranging from cancer to neurodegeneration. The antioxidant response element (ARE) signaling pathway plays an important role in the amelioration of oxidative stress. The CellSensor ARE-bla HepG2 cell line (Invitrogen) can be used for analyzing the Nrf2/antioxidant response signaling pathway. Nrf2 (NF-E2-related factor 2) and Nrf1 are transcription factors that bind to AREs and activate these genes. The CellSensor ARE-bla HepG2 cell line contains a beta-lactamase reporter gene under control of the Antioxidant Response Element (ARE) stably integrated into HepG2 cells. The activation of the report gene under culture conditions can be detected by fluorescence intensity. The cytotoxicity of the compounds against the ARE-bla HepG2 cell line was quantified by measuring the intracellular ATP content.
Assay Protocol Summary: ARE-bla HepG2 cells were dispensed at 2,000 cells/5 ul/well in 1536-well black wall/clear bottom plates using a Multidrop Combi (ThermoFisher Scientific, Waltham, MA) dispenser. After the assay plates were incubated at 37C/5% CO2 for 5 hrs, 23 nL of compounds dissolved in DMSO, positive controls or DMSO only was transferred to the assay plate by a pintool work station (Kalypsys, San Diego, CA). The plates were incubated at 37C/5% CO2 for 16 hrs. After 1 uL of LiveBLAzer B/G FRET substrate was added using a Flying Reagent Dispenser (FRD) (Aurora Discovery, San Diego, CA), the assay plates were incubated at room temperature for 2 hrs. The fluorescence intensity was measured by an Envision (PerkinElmer, Shelton, CT) plate reader. Cell viability using CellTiter Glo viability assay (Promega, Madison, WI) was also measured by adding 4 ul/well of CellTiter-Glo reagent into the same assay plate using a FRD. After 30 min incubation at room temperature, the luminescence intensity in the plates was measured using a ViewLux (PerkinElmer) plate reader.
On the % scale 0 is the no-effect control and ±100 the full control effect; potency means the concentration at half of the fitted maximal effect.

SMILES | max response | Potency
O=C(O)C(c1ccc(Cl)cc1)c1ccc(Cl)cc1 | -12.1% (inactive) | 
Cc1cc(Cc2cc(C)cc(C(C)(C)C)c2O)c(O)c(C(C)(C)C)c1 |  | 39.8 µM (active)
CC(COCC(C)OC(=O)c1ccccc1)OC(=O)c1ccccc1 (stereo not given) | -9.83% (inactive) | 
CS/C(=N\O)C(=O)N(C)C | -5.16% (inactive) | 
CSc1ccc(Cl)cc1 | -9.05% (inactive) | 
C=CCCCCCCCCCC | -1.98% (inactive) | 
Oc1ccc2ccccc2c1N=Nc1ccccc1 | -25.3% (inactive) | 
CC(C)(C)c1ccc(C(=O)O)cc1 | 14.5% (inactive) | 
CCCCCC1CCC(=O)O1 (stereo not given) | 1.26% (inactive) | 
c1ccc2c(c1)ccc1c3ccccc3ccc21 | -24.7% (inactive) | 
OCCOCCOCCOCCO | 2.46% (inactive) | 
C=C(C)C(=O)OCCCCCCCCCCCCCCCC | 0.407% (inactive) | 
Cc1ccc(C(=O)c2ccccc2)cc1 | -0.957% (inactive) | 
BrC1CCC(Br)C(Br)CCC(Br)C(Br)CCC1Br (stereo not given) | 0.219% (inactive) | 
O=C(c1ccccc1)c1ccc(O)c(O)c1O | -9.24% (inactive) | 
CC(C)CC(C)(O)C#CC(C)(O)CC(C)C (stereo not given) | -3.69% (inactive) | 
CCOCCOCCOCCO | 19.8% (inactive) | 
CCOCCOCCOC(C)=O | 2.87% (inactive) | 
COc1ccc(OC)c(OC)c1 | 7.1% (inactive) | 
CCCCCCCCCCCCCO | -9.94% (inactive) | 

SMILES | max response | Potency
CCCCCCCCCC[N+](C)(C)Cc1ccccc1 | -23% (inactive) | 
C=C(C)C(=O)OCCN(C)C | -4.72% (inactive) | 
CCCCCCCCCCCCCCC | 10.3% (inactive) | 
Fc1ccc(Br)cc1 | -9.66% (inactive) | 
Nc1c(N=Nc2ccc(S(=O)(=O)CCOS(=O)(=O)O)cc2)c(S(=O)(=O)O)cc2cc(S(=O)(=O)O)c(N=Nc3ccc(S(=O)(=O)CCOS(=O)(=O)O)cc3)c(O)c12 |  | 35.5 µM (active)
CS(=O)(=O)c1ccc(Cl)cc1 | 0.283% (inactive) | 
OCC(CO)(CO)COCC(CO)(CO)CO | 3.18% (inactive) | 
COC(=O)C1CCC(C(=O)OC)CC1 (stereo not given) | 1.5% (inactive) | 
CC(C)(C)[C@H](O)[C@H](Cc1ccc(Cl)cc1)n1cncn1 | -1.92% (inactive) and -9.33% (inactive) | 
CCCCOC(=O)c1ccccc1 | 21.3% (inactive) | 
CCOC(=O)NCCOc1ccc(Oc2ccccc2)cc1 | -19.4% (inactive) | 
OCc1cccc(Oc2ccccc2)c1 | 2.09% (inactive) | 
Cc1ccc2c(c1)C(=O)OC2=O | -8.54% (inactive) | 
FC(F)(F)c1ccc(Cl)c(Cl)c1 | -4.28% (inactive) | 
CCCCCCCCCCCC[N+](C)(C)C | -23.2% (inactive) | 
CC(C)(N=C=O)c1cccc(C(C)(C)N=C=O)c1 | -5.26% (inactive) | 
C[Si](C)(C)N[Si](C)(C)C | 1.14% (inactive) | 
CN(C)CCOCCN(C)C | -2.1% (inactive) | 
CCCCCCCCCCCCCCCCCC#N | 11.9% (inactive) | 
CC1(C)[C@@H](C=C(Cl)Cl)[C@@H]1C(=O)OCc1cccc(Oc2ccccc2)c1 | -5.58% (inactive) | 
